Reference: PubChem BioAssay (EPA / NIEHS)
The source made the active and inactive calls. The calls were made as follows: active = hit-call score of the fitted dose curve at least 0.9, where 1 is the maximum; inactive = score below 0.9.

Assay: CCTE_Shafer_MEA_acute_cross_correlation_area: CCTE's Neural Acute Assay for Area of Cross Correlation, Shafer Lab (AID 2284024);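 also: curves fitted for loss of cross-correlation area so actives lower synchrony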
Protocol: CCTE_Shafer_MEA_acute assay is conducted using Axion Biosystems 48 well microelectrode array (MEA) plates and Maestro recording system. Each well of the MEA plate contains a grid of 16 microelectrodes embedded in the culture surface. Electrically active cells, such as neurons, can be cultured over the electrodes, and electrical activity in these cells can be recorded extracellularly. The spontaneous firing of neurons is captured from each electrode on a microsecond timescale providing both temporally and spatially precise data. […] The CCTE_Shafer_MEA_acute assay uses primary cultures of rat cortical neurons. As these cultures mature over time, neural networks develop functional activity and form cohesive networks in which electrical activity can be highly coordinated. Baseline 40-minute recordings are made on days post-plating 13 or 15, followed by a secondary 40-minute recording after chemical exposure.CCTE_Shafer_MEA_acute_cross_correlation_area is a component of the CCTE_Shafer_MEA_acute assay. It measures the area under the well-wide pooled inter-electrode cross-correlation of action potential firing (not normalized to auto-correlations) within a window centered around 0 for the phase lag during a recording in a microelectrode array (MEA) using Axion Biosystems Maestro 768 channel amplifier with the AxIS adaptive spike detector. The recordings before and after chemical treatment are used to calculate a percent change in the cross correlation area in each well.Data from the assay component CCTE_Shafer_MEA_acute_cross_correlation_area was analyzed into 1 assay endpoint. This assay endpoint, CCTE_Shafer_MEA_acute_cross_correlation_area, was analyzed in the negative analysis fitting direction relative to DMSO as the negative control and baseline of activity. Using a type of functional reporter, gain or loss-of-signal activity can be used to understand electrical activity.
Spontaneous activity in the cortical cultures was recorded using an Axion Biosystems Maestro 768 channel amplifier and Axion Integrated Studios (AxIS) v1.8 (or later) software. The amplifier recorded from all channels simultaneously (gain = 1200 x; sampling rate = 12.5 kHz/channel): raw signals were filtered with a Butterworth band-pass filter (300-5000 Hz), which filters out slower local field potentials leaving only fast potentials, i.e., "spikes", arising from extracellular currents associated with action potentials (Pine 2006; Wheeler and Nam 2011). On-line spike detection of filtered signals was conducted with the AxIS adaptive spike detector, using a threshold of 8x the root mean squared (rms) noise on each channel. Any electrodes with rms noise levels greater than 5 uV were grounded (e.g., no data were recorded). Once grounded, an electrode was grounded for the duration of the experiment. All recordings were conducted at 37 C. Wells were deemed usable if on the day of the exposure >/= 10 electrodes were active (defined as >/= 5 spikes/min). On DIV 13 or 15, a minimum of three wells from one cortical culture preparation were treated with each compound (0.03-40 uM). Prior to recording baseline activity, each mwMEA plate was placed in the Maestro at 37 C and allowed to sit for 20 min while firing rates stabilized. Baseline activity (40 min) was recorded before the addition of each compound. An additional 40 min of spontaneous activity was recorded in the presence of each compound. Changes in network parameters relative to baseline were assessed following compound treatment.

Row | Compound | outcome | AC50
1 | O=CN1CCOCC1 | inactive | 
2 | CN(C)C(=S)SC(=S)N(C)C | inactive | 
3 | COCCc1ccc(OCC(O)CNC(C)C)cc1 (stereo not given) | inactive | 
4 | CC1(C)CCC[C@]2(C)[C@H]3CCO[C@]3(C)CC[C@@H]12 | inactive | 
5 | Oc1c(Cl)cc(Cl)c(Cl)c1Cc1c(O)c(Cl)cc(Cl)c1Cl |  | 127 nM (active)
6 | CC(CN=Cc1ccccc1O)N=Cc1ccccc1O (stereo not given) | inactive | 
7 | CCCCCCC(CO)CCCC (stereo not given) | inactive | 
8 | CCOC(=O)C(C#N)=C(c1ccccc1)c1ccccc1 | inactive | 
9 | C=CC(C)(O)CCC=C(C)C (stereo not given) | inactive | 
10 | O=C(Nc1ccc2c(O)c(N=Nc3ccc(N=Nc4ccc(S(=O)(=O)O)cc4)cc3)c(S(=O)(=O)O)cc2c1)c1ccccc1 | inactive | 
